# Most compounds without a hit are left out; they make up all but 19% or so of the library.
# uPA generation – cell surface uPA generation inhibition | cell surface uPA generation assay, qHTS | Potency, µM (titrated, usually from 38.3 µM), for inactives: top-dose activity change, negative = inhibition, hits mostly inhibitors | 0.31% of 330,000 active; active means well fitted inhibition curve with a large enough effect; inconclusive means small, poorly fitted or top-dose-only effect; inactive means no such curve, though single readings can be large or run the other way; tested in mouse RAW 264.7 cells; further: potency means the concentration at half of the fitted maximal effect; nearly all actives have a fitted effect of over 55% in size
# TDP1 cell noCPT – qHTS for Inhibitors of human tyrosyl-DNA phosphodiesterase 1 (TDP1): qHTS in cells in absence of CPT. DT40 Tdp1-/- hTDP1 cells, no CPT, ATP luminescence, 48 h. Potency, µM (series often up to 46.2 µM), for inactives: at the top dose activity change, negative = growth inhibition, hits mostly inhibitors. 15% of 420,000 active. AID 686978, 2013; further: potency means the concentration at half of the fitted maximal effect; nearly all actives have a fitted effect of over 55% in size
#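 Growth of hTDP1-complemented DT40 Tdp1-knockout cells is measured by ATP luminescence after at least 48 hr compound exposure at 37 °C, with DMSO substituting for the 20 nM CPT used in the parallel screen.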
# IL-1B inflam inh – blocks inflammasome-driven IL-1 beta release | THP-1 LPS/ATP IL-1B secretion, AlphaLISA, 16 h; hits give low values | activity change, % at 57.5 µM | 4.7% of 360,000 active; in the data active means activity change below about -50%; inconclusive means mostly about -30% to -49%
#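 Secreted IL-1B measured by AlphaLISA bead assay after 16 h compound exposure of THP-1 cells; compounds (final up to 57.5 uM) added 1 h before LPS (250 ng/mL) and ATP (1.25 mM) stimulation; lower signal means less secretion.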
# DT40 TDP1 CPT – growth inhibition of DT40 Tdp1-/-;hTDP1 cells with camptothecin (screen for TDP1 inhibitors); chicken DT40 Tdp1-/-;hTDP1 cells + 20 nM CPT, ATP luminescence, 48 h; Potency, µM (titrated, usually from 46.2 µM), inactives show at the highest dose activity change, negative = growth inhibition, most hits filed as inhibitors; 12% of 420,000 active; further: potency means the concentration at half of the fitted maximal effect; nearly all actives have a fitted effect of over 55% in size
#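 Chicken DT40 Tdp1-/- cells complemented with human TDP1, 400 cells/well, exposed to compounds plus 20 nM camptothecin for at least 48 h at 37 C; viability read as ATP content by CellTiter-Glo luminescence.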
# HT1080 IDH1KD tx – toxicity to HT-1080 IDH1 knockdown cells (counter line). 2% of 360,000 active. Potency, µM (titrated, usually from 46.1 µM), for the others: top-dose activity, negative = toxicity, actives largely listed as cytotoxic. HT-1080 IDH1 knockdown viability, ATP luminescence, 48 h. AID 686971;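 further: potency means the concentration at half of the fitted maximal effect; 0% = DMSO wells and -100% = cell-free medium wells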
#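 CellTiter-Glo luminescence after 48 h compound exposure at 37 degrees C of IDH1-knockdown HT-1080 cells in 5% FBS RPMI. %Activity scaled between DMSO wells and cell-free media wells, with curves fitted and assigned curve classes.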
# HT1080-NT tox – kills 2HG-producing HT-1080-NT fibrosarcoma cells; HT-1080-NT fibrosarcoma viability, CellTiter-Glo ATP luminescence, 48 h; Potency, µM (highest dose often 46.1 µM), inactives show top-dose activity, negative = less viability, hits mostly cytotoxic; 1.6% of 360,000 active;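 further: NT is the 2HG producing partner of a matched IDH1 knockdown line; potency means the concentration at half of the fitted maximal effect; 0% = DMSO-treated cells and -100% = media-only wells without cells; nearly all actives have a fitted effect of over 55% in size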
#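 A 48-hour cytotoxicity screen used HT-1080-NT cells plated 2 hours before compound delivery. ATP-based CellTiter-Glo luminescence measured viability, normalized to DMSO and no-cell controls.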
# An asterisk follows results filed as active; ? = inconclusive; . = no result shown; [ ] = dose if it differs, or a comment. Unless noted, the call rests on the fitted dose curve; in most records, active means well fitted curve in the direction sought with a large enough effect; inconclusive means small, poorly fitted or top-dose-only effect, or another doubt; inactive means no such curve, though single readings can be large; an effect the other way counts as inactive or inconclusive. Unless noted, on the % scale 0 is the no-effect control and ±100 the full control effect.
SMILES,uPA generation,TDP1 cell noCPT,IL-1B inflam inh,DT40 TDP1 CPT,HT1080 IDH1KD tx,HT1080-NT tox
CSc1ccc(CN2CCC2(C)C(=O)Nc2ccc3c(c2)OCO3)cc1 (configuration not stated),.,?,9,29µM*,6%,9%
Cc1ncc2c(c1CNC(=O)c1ccc3c(c1)OCO3)CCN(C(=O)c1ccc3ccccc3c1)C2,.,-19%,.,7%[9.04 µM],.,.
Cc1ccc(-c2ccc(CN3C(C)C(=O)N(Cc4cn(CCC5OCCO5)nn4)CCS3(=O)=O)cc2)cc1 (configuration not stated),.,?,-11,16µM*,-5%,-7%
Nc1nn(-c2ccccc2)c(N)c1N=Nc1cccc(F)c1,1.4µM*,2.6µM*,15,1.6µM*,5.8µM*,16µM*
C=CCNC(=O)C1CCC(CNc2nc(=S)[nH]c3ccccc23)CC1 (configuration not stated),8%,-23%,18,-3%,2%,2%
CC(=O)N1CCN(c2ccc([N+](=O)[O-])c(-n3nc(C)cc3C)c2)CC1,1%,-3%,0,-6%,16%,12%
CCOc1ccc(-c2cncc3nccn23)cc1,.,-26%,-52*,-22%,14%,?
N#Cc1ccc(NC(=S)N2CCC3CC2c2cc(-c4ccc5c(c4)OCO5)ccc23)cc1 (configuration not stated),.,?,-7,?,-12%,-17%
CCc1nc2ccc(C(=O)N3CCCCC3)cn2c1N(C)CCCc1ccccc1,.,?,18,?,3%,6%
CCOC(=O)c1c(S(=O)(=O)NCc2ccc(C)o2)c(C)n(C)c1C,-13%,-13%,10,?,10%,1%
N#Cc1c(Nc2ccccc2Cl)s[nH]c1=O,-8%,5.2µM*,-59*,15µM*,16µM*,?
O=C(c1ccco1)N1CCN(Cc2nc3cc(Cl)ccc3c(=O)[nH]2)CC1,2%,-26%,0,-12%,?,-30%
COc1ccc(NC(=O)N2CCN(c3nc4ccccc4n3C(C)C)CC2)cc1,-9%,-28%,-1,?,-7%,-19%
Cn1c(N2CCN(C(c3ccccc3)c3ccccc3)CC2)nc2c1c(=O)[nH]c(=O)n2C,4%,18µM*,48,21µM*,3%,-1%
CCOC(=O)N(C)c1c(CC)nc2c(OCc3ccccc3)cccn12,.,23µM*,15,21µM*,6%,10%
Cc1ccccc1-c1nc(-c2ccccn2)no1,?,?,-1,?,21µM*,23µM*
COc1cc(NC(=O)CCN2CCN(C/C=C/c3ccccc3)CC2)cc(OC)c1,-10%,21µM*,0,?,-5%,-7%
COc1ccc(-c2cc(C(C)=O)c(C)n2CCC(=O)NC2CCCCC2)cc1,.,?,.,23µM*,.,.
Cc1cc(C)cc(NC(=O)N2CCC(N3CCCCC3)CC2)c1,.,-10%,.,-6%,.,.
CC(=O)N1c2ccc(S(=O)(=O)N3CCCC3)cc2CC1C(=O)Nc1cc(C)cc(C)c1 (configuration not stated),-3%,23µM*,13,?,-4%,0%
O=C(NCCC1=CCCCC1)C1CCCN(S(=O)(=O)c2cnc[nH]2)C1 (configuration not stated),1%,-2%,10,3%,6%,0%
COc1cccc(-c2nc3c(c(=O)[nH]c(=O)n3Cc3ccccc3)n2CCO)c1OC(F)F,-4%,-2%,-19,12%,13%,-4%
O=C(NCCCn1ccnc1)c1nn2c(C(F)(F)F)cc(-c3ccccc3)nc2c1Cl,-8%,?,?,-14%,-9%,-9%
Cc1ccc(NC(=O)C2=C(C(=O)O)CCCC2)cc1Br,-3%,5%,-5,32%,8%,17%
COc1ccc(CSc2nc3ccccc3c(=O)[nH]2)cc1F,-5%,?,27,?,2%,-11%
SMILES,uPA generation,TDP1 cell noCPT,IL-1B inflam inh,DT40 TDP1 CPT,HT1080 IDH1KD tx,HT1080-NT tox
COc1ccc(-n2c(SCC(=O)NCc3ccccc3)nc3n[nH]c(C)c3c2=N)cc1,.,6.5µM*,.,6.5µM*,.,.
COc1ccc(-c2cnc3c(NC=O)cc(-c4cc(OC)c(OC)c(OC)c4)cn23)cc1OC,.,5.2µM*,-28,6.5µM*,?,?
CC1CN(C(=O)CCC(=O)N2CCOCC2)c2ccccc2O1 (configuration not stated),0%,-3%,2,3%,5%,12%
CSCCC(NS(=O)(=O)c1ccc2c(c1)OCCO2)C(=O)N(C)Cc1ccc(C)cc1 (configuration not stated),-7%,15µM*,7,?,5%,0%
COc1ccc(/C=C/C(=O)OCC(=O)NCC2CCCO2)cc1 (configuration not stated),-4%,16%,-6,-19%,-3%,-3%
CN(C)c1ccc(C(=O)N/N=C/c2cc(Br)cc(Br)c2O)cc1,7%,12µM*,105,6.5µM*,?,?
O=C(NCC(c1cccs1)N1CCOCC1)c1cc(S(=O)(=O)N2CCOCC2)ccc1Cl (configuration not stated),-5%,-4%,18,-22%,-3%,-2%
Cc1c([C@H]2[C@@H](CC#N)C2(C)C)c2ccccc2n1C,3%,-9%,9,-32%,1%,-1%
N#Cc1ccccc1Cn1c(=O)n(CCCCC(=O)NCc2ccc3c(c2)OCO3)c(=O)c2ccccc21,.,-12%,.,?,.,.
CCN(CC)C(=O)Cn1ncc2c([nH]c3ccc(C)cc32)c1=O,.,-3%,.,6%,.,.
CCOC(=O)c1sc(=S)n(-c2ccccc2OC)c1N,-6%,23µM*,8,?,0%[9.24 µM],0%
CN1CCC(NC(=O)Nc2cccc(C(F)(F)F)c2)CC1,-6%,-8%,-9,12%,-3%,-8%
COc1ccc2nc(NC(=O)C3CCN(S(=O)(=O)c4cnc[nH]4)CC3)sc2c1,-3%,-16%,-23,-29%,-10%,-8%
CCOC(=O)C1=CN(Cc2cccc(-c3cccnc3)c2)S(=O)(=O)N(C)C1C (configuration not stated),7%,13µM*,-17,?,-4%,0%
CCC(=O)c1ccc(OCC(O)CNC2CCCC2)cc1 (configuration not stated),1%,20%,-12,-4%,-4%,-10%
COc1ccc(C(CNC(=O)COc2ccc(F)cc2Cl)N2CCCCC2)cc1 (configuration not stated),0%,21µM*,12,23µM*,10%,18%
CCN(CC)CCOC(=O)c1ccc(NC(=O)CCn2c(=O)oc3ccccc32)cc1,.,-19%,.,0%,.,.
CC(C)CC(COCc1ccc(C(F)(F)F)cc1)N1CCN(C(=O)c2ccc(C(F)(F)F)cc2)CCC1=O (configuration not stated),?,?,-54*,?,?,?
CCOC(=O)C1(Cc2ccc(Cl)cc2)CCN(Cc2nccn2CC)CC1,-1%,?,-12,21µM*,-20%,-5%
OCC1OC2C(NC(=S)N2c2ccccc2)C(O)C1O (configuration not stated),5%,6%,15,4%,15%,9%
